A selection: hits, their analogues and other compounds. The true share with any hit is near 2.4%.
CHO-K1 Ca antag – nonselective inhibitor or artifact in parental CHO-K1 cells; 360,000 tested, 0.6% active; ATP-induced calcium, Fluo-8 fluorescence; inhibition, % at 3 µM;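 active = inhibition above a per-plate cutoff, the plate's mean sample inhibition plus 3 SD, cut at about 24% in these data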
CHO-K1 Ca ag – nonselective activator or artifact in parental CHO-K1 cells; Fluo-8 calcium fluorescence; scaled to maximal ATP response, vehicle zero; activation, % at 3 µM; 360,000 tested, 0.48% active; AID 602248; in the data active = activation above about 15%;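 also: untransfected CHO-K1 host cells lacking M1 receptor as counterscreen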
M1 antag – human CHRM1 antagonism; P11229; CHO-K1 hM1, Fluo-8 calcium fluorescence, ACh EC80 antagonist; inhibition, % at 3 µM; 360,000 tested, 1.3% active; AID 588852;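 active = percent inhibition above its own plate's cutoff, namely the mean of that plate's compound wells plus 3 SD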;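 also: peak over basal fluorescence ratio during 140 s after agonist addition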
Target sequence (P11229 whole entry, looked up): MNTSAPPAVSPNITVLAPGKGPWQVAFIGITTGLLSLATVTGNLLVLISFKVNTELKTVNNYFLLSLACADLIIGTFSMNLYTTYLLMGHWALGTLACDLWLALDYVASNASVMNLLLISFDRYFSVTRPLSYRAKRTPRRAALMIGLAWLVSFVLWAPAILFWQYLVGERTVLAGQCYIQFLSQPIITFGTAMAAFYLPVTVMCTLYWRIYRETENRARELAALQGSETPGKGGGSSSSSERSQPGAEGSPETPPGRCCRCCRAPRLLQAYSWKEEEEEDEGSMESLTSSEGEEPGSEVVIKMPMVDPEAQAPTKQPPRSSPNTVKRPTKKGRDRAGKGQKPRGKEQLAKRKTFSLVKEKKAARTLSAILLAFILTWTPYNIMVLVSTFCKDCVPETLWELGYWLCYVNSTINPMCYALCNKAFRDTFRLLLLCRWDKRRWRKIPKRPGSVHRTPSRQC
CHRM1 agonist – activates human CHRM1 receptor | P11229 | CHO-K1 hM1, Fluo-8 calcium fluorescence, agonist mode; 0% DMSO, 100% acetylcholine EC100 | activation, % at 3 µM | 360,000 tested, 0.33% active;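 active = activation above the run's mean compound activation plus 3 SD, cut at about 16% in these data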;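 also: peak over basal fluorescence ratio within a 140 s kinetic read after compound addition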
M1 PAM parental – M1 PAM counterscreen hit in parental CHO-K1 cells. ATP EC20, Fluo-8 calcium fluorescence; 0% at ATP EC20, 100% at ATP max. activation, % at 3 µM. 360,000 tested, 0.02% active. AID 602247;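 active = activation above the run cutoff, the mean activation of all test compounds plus 3 SD, cut at about 40% in these data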;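 also: peak over basal fluorescence ratio in a 140 s read after ATP addition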
M1 PAM – positive allosteric modulators of human M1 muscarinic receptor; CHO-K1 hM1, Fluo-8 calcium fluorescence, ACh EC20; 0% = ACh EC20, 100% = maximal ACh; activation, % at 3 µM; 360,000 tested, 0.088% active; AID 588819; in the data active = activation above about 19%, passing the limit was not always enough
Numbers stand for hits; – = inactive; + = active, no number.

SMILES	CHO-K1 Ca antag	CHO-K1 Ca ag	M1 antag	CHRM1 agonist	M1 PAM parental	M1 PAM
N#CC(C#N)=C1C=C2C=C(N3CCCCCC3)CCC2CC1 (stereo unspecified)	101.7	939.4	101.7	+	–	–
Cc1cccc(Nc2nc(N)nc(N)c2N=O)c1	–	29	–	24	–	–
CN(C)/C=C/C1=CC(=O)CC(C)(C)C1	24	–	–	–	–	–
Cc1cc(C)cc(C(=O)N2CCCCCC2)c1	–	–	–	–	–	–
COCCN(CC(=O)Nc1cccc(C)c1C)C(=O)c1cc(-c2cccs2)nn1-c1ccccc1	–	–	–	–	–	–
O=C(Nc1ccccc1C(=O)Nc1nnc(C(F)(F)F)s1)c1ccccc1	26.3	–	–	–	–	–
CCOc1ccc(S(=O)(=O)N2CCN(C(=O)c3cc(C4CC4)nn3-c3ccccc3)CC2)cc1	66	–	69	–	–	–
CC1(c2ccccc2)NC(=O)N(CC(=O)NCc2ccc3c(c2)OCO3)C1=O (stereo unspecified)	–	–	–	–	–	–
Cc1ccc(S(=O)(=O)N2[C@@H](c3ccc(F)cc3)C(C(=O)O)=CC[C@H]2c2cccs2)cc1	–	–	–	–	–	–
O=C(NC(=S)Nc1cccc2cc(O)ccc12)c1ccco1	–	31	–	–	–	–
Clc1cccc(COn2c(-c3ccc(Cl)cc3Cl)nc3ncccc32)c1	–	–	–	–	–	–
CCN=C1S/C(=C\c2ccc(N3CCOCC3)cc2C)C(=O)N1CC	–	–	–	–	–	–
O=C(Nc1ccc(Cl)cc1)N1CCC(c2nc(-c3cccs3)no2)CC1	–	–	–	–	–	–
C[C@H](CO)N1C[C@H](C)[C@@H](CN(C)S(=O)(=O)c2ccccc2)Oc2c(NC(=O)C3CCCCC3)cccc2C1=O	–	–	–	–	–	–
CN1CCN(c2ccc(S(=O)(=O)N3CCCCC3)cn2)CC1	–	–	–	–	–	–
Cc1ccccc1NC(=S)NC(=O)COc1ccccc1C	–	–	–	–	–	–
Cc1ccc(N2CC(NC(=O)N3CCN(C(=O)c4ccco4)CC3)CC2=O)cc1 (stereo unspecified)	–	–	–	–	–	–
CC(=O)Nc1c(O)nc(SCC(=O)N2CCCCC2)[nH]c1=O	–	–	–	–	–	26
CN1C(=O)c2cccc3c(Br)ccc(c23)C1=O	–	–	–	–	–	–
O=S(=O)(c1ccc(N2CCCC2)cc1)C(F)(F)F	27.3	–	–	–	–	–
COc1ccc(S(=O)(=O)N2CCC(N3CCN(Cc4ccccc4)CC3)CC2)cc1	–	–	84	–	–	–
COc1ccc(NC(=O)N[C@@H](Cc2ccccc2)C(=O)NN)cc1	–	–	–	–	–	–
COc1ccc(C(=O)C2CCCN(Cc3ccc4nonc4c3)C2)cc1F (stereo unspecified)	–	–	–	–	–	–
CCOc1ccc2noc3c2c1C(=O)c1ccccc1-3	–	–	–	21.5	–	–
COc1ccc(C2/C=C\CN(C(=O)C3CCCCC3)CC(=O)N2Cc2ccc(F)cc2)cc1 (stereo unspecified)	–	–	–	–	–	–
SMILES	CHO-K1 Ca antag	CHO-K1 Ca ag	M1 antag	CHRM1 agonist	M1 PAM parental	M1 PAM
CN(C)CCCOC(=O)N1c2ccccc2C=Cc2ccccc21	–	–	94.6	–	–	–
CCn1c(C)c(C(C)=O)c(N2CCCC2)nc1=S	–	–	40	–	–	–
CCc1nc(SCC(=O)NCCc2ccccc2)c2oc3ccccc3c2n1	–	–	–	–	–	–
O=C(CSc1nnc2n1CCCN2)c1ccc(Cl)cc1	–	–	–	–	–	–
CC(C)CSC1=NSC2=NC(=O)/C(=C\c3coc4ccccc4c3=O)C(=N)N12	60.0	106.9	60.2	143.2	–	–
CCC(=O)NCC(c1ccco1)N1CCN(c2ccc(OC)cc2)CC1 (stereo unspecified)	–	17	–	–	–	–
Cc1cccc[n+]1CC(=O)c1ccc2c(c1)OCCO2	–	–	27.5	–	–	–
Cc1c(/C=C/C(=O)c2ccccc2)cnn1C	–	16	–	–	–	–
CN(C(=O)COC(=O)c1ccc(Cl)c(S(=O)(=O)NCc2ccccc2)c1)C1CCS(=O)(=O)C1 (stereo unspecified)	–	–	–	–	–	–
CCCCN(C)CCCNC(=O)c1cn(CC)c2ccc(S(=O)(=O)N3CCc4ccccc4C3)cc2c1=O	–	–	43	–	–	–
CN1C(=O)c2cccc3c(S(N)(=O)=O)ccc1c23	–	16	–	–	–	–
CC1=C(C(=O)Nc2cccc(C(=O)NC(C)c3ccccc3)c2)SCCO1 (stereo unspecified)	–	–	–	–	–	–
Cc1ccc(NS(=O)(=O)c2ccc(OCC(N)=O)cc2)cc1	–	–	–	–	–	–
Cc1nnc(C)c2c(C)n(Cc3ccc4c(c3)OCO4)c(C)c12	24	–	–	–	–	–
Cc1cc(C)nc(NC(=NCCc2c[nH]c3ccccc23)NC(=O)Nc2ccccc2)n1	–	–	21	–	–	–
CCOC(=O)COn1c(SCC(=O)OCC)nc2ccccc2c1=O	26	–	–	–	–	–
O=C(CN1CCCCC1)N1CCCc2ccccc21	–	–	–	–	–	–
CCOC(=O)c1[nH]c2ccc(F)cc2c1NC(=O)CCN1CCOCC1	–	–	–	–	–	–
COC(=O)c1cc(NC(=O)Cc2ccccc2[N+](=O)[O-])cc(C(=O)OC)c1	–	15	–	–	–	–
Cc1cccc(C(=O)NNC(=O)C2CC2)c1	–	–	–	–	–	–
N#CC1=C(N)OC2=C(CC/C2=C\c2ccccc2)C1c1ccccc1 (stereo unspecified)	26	21	31	18	–	–
O=C(Cc1ccccc1)NC1CCN(C(=O)NCc2ccccc2)CC1	–	–	–	–	–	–
CC(C)c1ccc(OCC(=O)Nc2ccc(S(=O)(=O)Nc3ccccn3)cc2)cc1	–	–	–	24	–	–
C=CC(=O)N(CCC)C(c1ccccc1)c1ccccc1OC (stereo unspecified)	–	–	–	–	–	–
COc1ccc(C(=O)c2ccccc2O)c(O)c1	24	–	–	–	–	–
C=CCn1c(C)nnc1SCC(=O)Nc1cc(S(=O)(=O)N2CCCC2)ccc1Cl	–	–	–	–	–	–
COc1ccc(S(=O)(=O)NCC2CCCN(Cc3cn(C)nc3C)C2)cc1 (stereo unspecified)	–	–	–	–	–	–
